A word on the Inhibition: it is how much of the control response was suppressed. High values mean a strong effect, low ones a weak effect.

This passage reports Inhibition results from ChEMBL document CHEMBL1157539, “Thousands of chemical starting points for antimalarial lead identification” (Nature, 2010).

Molecules are shown by their SMILES.

What all share (type): functional
Test [1] relates to Plasmodium falciparum. The experiment in a line: GSK_TCMDC: Inhibition of Plasmodium falciparum 3D7 in whole red blood cells, using parasite LDH activity as an index of growth. Test compounds present at 2uM.
The next test concerns HepG2. The test is described as follows: GSK_TCMDC: Percent inhibition of human HepG2 cell line. Test compounds present at 10uM.
Test [2] concerns Plasmodium falciparum. The experiment in a line: GSK_TCMDC: Inhibition of Plasmodium falciparum Dd2 in whole red blood cells, using parasite LDH activity as an index of growth. Test compounds present at 2uM.

Regarding `CC(CC1CCCCC1)NCc1ccccc1OCCC(=O)N1CCCC1C(N)=O` (configuration not stated), the Inhibition stood at 97% with Plasmodium falciparum [1] and 5% in the test with HepG2.

For `Cl.O=C(NCCCCN1CCC(c2ccc3c(c2OCCCO)CCCC3)CC1)c1ccc(-c2ccc(C(F)(F)F)cc2)c(CO)c1`, the Inhibition came to 95% with Plasmodium falciparum [1] and 66% in the test with HepG2.

For `O=C(Nc1ccc(C(F)(F)F)cc1)c1cc(Cl)cc2nc(C(F)(F)F)[nH]c12`, the Inhibition with Plasmodium falciparum [1] amounted to 100%; with HepG2 it was 86%.

For `CNC(=O)c1ccc(/C=C/C(=O)N2CCc3ccc(-c4ccccc4)cc3C2c2cccc(C(F)(F)F)c2)cc1` (configuration not stated), the results for the Inhibition with Plasmodium falciparum [1] and in the test with HepG2 were 91% and 9%, respectively.

Regarding `CC(=O)Nc1ccc(CN2CCc3ccc(NS(=O)(=O)c4ccc(-c5cccc(C(F)(F)F)c5)cc4)cc3CC2)s1`, the Inhibition in the test with Plasmodium falciparum [1] turned out to be 82%; with HepG2 it was 23%.

For the compound `COc1ccc(C2CC(c3cccs3)=NN2C(=O)COc2cccc(C(C)=O)c2)cc1OC` (configuration not stated), the Inhibition amounted to 99% in the test with Plasmodium falciparum [1] and 10% in the test with HepG2.

As for `COc1ccc(CCN2CC[C@H](CNc3nc(-c4ccccc4)nc4ccccc34)C2)cc1S(N)(=O)=O.O=C(O)C(F)(F)F`, the values for the Inhibition in the test on Plasmodium falciparum [1] and with HepG2 were 85% and 54%, respectively.

With `Cc1cc2c(cc1C(F)(F)F)N(C(=O)Nc1ccc(C(=O)NCCN3CCCC3)cc1)CC2`, the Inhibition is 100% in the test with Plasmodium falciparum [1] and 10% with HepG2.

For the compound `N=C(N)c1nc2ccccc2s1`, the Inhibition in the test on Plasmodium falciparum [1] turned out to be 87%; in the test with HepG2, 1%.

Consider `COc1cc2c(cc1C(F)(F)F)N(C(=O)Nc1ccc(Br)cn1)CC2`, for which the Inhibition in the test with Plasmodium falciparum [1] is given as 97%; with HepG2 it was 16%.

For `CC1CN(c2ccc3[nH]cc(Sc4ccc(-c5cccs5)cc4)c3c2)CC(C)N1.Cl` (configuration not stated), the Inhibition was found to be 89% with Plasmodium falciparum [1] and 29% with HepG2.

`COc1cc(CCNCC(O)c2ccc([N+](=O)[O-])c(OCc3ccccc3)c2)cc(OC)c1OC.Cl` (configuration not stated): the Inhibition in the test on Plasmodium falciparum [1] was determined as 98%; in the test on HepG2, 11%.

`CN(C)Cc1cccc(-c2ccc(NC(=O)c3ccc4c(=O)n(Cc5cnn(C)c5)cnc4c3)cc2)c1`: the Inhibition with Plasmodium falciparum [1] is 80%; in the test on HepG2, 12%.

Take `O=C(c1ccccc1)N1CCC[C@](CCCN2CCN(c3ccccc3O)CC2)(c2ccc(Cl)c(Cl)c2)C1`: the results for the Inhibition with Plasmodium falciparum [1] and with HepG2 were 80% and 16%, respectively.

Turning to `O=C(Nc1cccc(-c2nn3ccccc3c2-c2ccnc(Nc3cccc(F)c3)n2)c1)C1CCCCC1`, the Inhibition with Plasmodium falciparum [1] is on record as 85%; in the test on HepG2, 44%.

With `COc1cc(Cc2cnc(N)nc2N)ccc1OCc1csc(-c2ccc(Cl)cc2)n1`, the results for the Inhibition in the test on Plasmodium falciparum [1] and in the test on HepG2 were 93% and 39%, respectively.

Consider `Br.Oc1ccc(CCNCCCCCNCCCc2ccc(Cl)cc2)cc1O`, for which the Inhibition with Plasmodium falciparum [1] is recorded as 91%; in the test on HepG2, 22%.

`CN1CCC(N2CCN(C(=O)c3cccc(-c4cccc(-c5nc6ccccc6[nH]5)c4)c3)CC2)CC1`: the Inhibition in the test with Plasmodium falciparum [1] is 100%; in the test on HepG2, 10%.

As for `Cc1ccccc1Oc1ccc(Nc2ccnc(Nc3cccc(C(N)=O)c3)n2)cc1C(F)(F)F.Cl`, the Inhibition with Plasmodium falciparum [1] is given as 81%; in the test on HepG2 it was 9%.

For `Cc1nc(Cl)c2c(-c3ccccc3)csc2n1`, the Inhibition in the test on Plasmodium falciparum [1] is on record as 84%; with HepG2 it was 0%.

In the case of `COc1ccc(/N=C(\N)Nc2ccccc2)nc1Cc1ccccc1`, the Inhibition in the test with Plasmodium falciparum [1] is 81%; with HepG2, 17%.

For `CCc1cc(-c2n[nH]c(C(F)(F)F)c2-c2ccccc2)c(O)cc1OC`, the Inhibition turned out to be 84% in the test on Plasmodium falciparum [1] and 9% in the test with HepG2.

With `C=CC(C)C1OC(=O)c2cc(OC)cc(OC)c21` (configuration not stated), the Inhibition in the test with Plasmodium falciparum [1] and in the test on HepG2 was 100% in each case.

As for `COc1cccc(-c2nc(Nc3ccncc3)c3ncn(C)c3n2)c1.O=C(O)C(F)(F)F`, the Inhibition with Plasmodium falciparum [1] is reported as 94%; in the test on HepG2 it was 14%.

For `CCN(CC)CCCC(C)Nc1ccnc2cc(Cl)ccc12.O=P(O)(O)O.O=P(O)(O)O` (configuration not stated) [CHLOROQUINE PHOSPHATE], the Inhibition in the test on Plasmodium falciparum [2] turned out to be 96%; in the test with HepG2, 12%.

For `CC(Sc1nnc(-c2ccccc2Br)[nH]1)C(=O)Nc1ccc(F)cc1` (configuration not stated), the results for the Inhibition in the test with Plasmodium falciparum [1] and with HepG2 were 90% and 0%, respectively.
